According to PubChem BioAssay:
The source made the active and inactive calls. Unless noted, the rule behind the calls is not given here.

How the values were obtained:
[1] = test system: Wnt5a (protein binding on small-molecule microarray); assay: Wnt5a binders on small-molecule microarray, primary screen, biophysical, 635/667 nm fluorescence (AID 1142); conditions: 635 nm fluorescence, higher = more signal;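 note: fluorescence read at 667 nm with signal to noise per printed feature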
[2] = cell viability in Huh7 cells, primary screen, cytotoxicity control for HCV replication inhibitor project, CellTiter-Glo luminescence, basal, 48 h (AID 1143); conditions: Huh7 HCV replicon, higher = more signal, called active from +8 up or from −8 down;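 note: Huh7 hepatoma cells carrying a hepatitis C replication reporter with no stimulus; test concentration not given here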
[3] = P. aeruginosa biofilm formation inhibitors, primary screen, PAO1 strain, BacTiter-Glo luminescence, LB-PBS (AID 1144); conditions: 12 h, higher = more signal
[4] = CREB reporter modulators without forskolin, primary screen, cell-based, PC12, CRE-LacZ reporter, unstimulated (AID 1145); conditions: no forskolin, luminescence, 4.5 h, higher = more signal, called active from +8 up or from −8 down
[5] = CREB reporter modulators under forskolin, primary screen, cell-based, PC12, CRE-LacZ reporter, forskolin-stimulated (AID 1146); conditions: luminescence, 4.5 h, higher = more signal, called active from +8 up or from −8 down;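 note: PC12 cells with 6xCRE LacZ reporter stimulated by forskolin 10 µM; beta-galactosidase reporter signal reflecting CREB driven transcription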
[6] = target: Streptavidin (Streptomyces avidinii) (UniProt P22629); assay: streptavidin binders on small-molecule microarray, primary screen, artefact control for SMM compound annotation, biophysical, 635/667 nm fluorescence (AID 1147); conditions: streptavidin binding, higher = more signal;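 note: signal reflects streptavidin binding to arrayed compounds as a control protein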
Sequence of Streptavidin (Streptomyces avidinii) (P22629 whole entry, looked up): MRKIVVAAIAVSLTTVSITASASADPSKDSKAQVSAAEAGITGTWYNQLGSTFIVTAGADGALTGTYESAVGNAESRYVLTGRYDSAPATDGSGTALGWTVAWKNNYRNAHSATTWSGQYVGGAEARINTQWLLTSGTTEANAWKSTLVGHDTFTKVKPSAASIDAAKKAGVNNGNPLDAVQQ

[7] = small-molecule binders of probe aInhba, primary screen, biochemical, small-molecule microarray, 635/667 nm fluorescence (AID 1148); conditions: higher = more signal;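 note: score merges 667nm spot fluorescence with signal-to-noise for antibody binding to printed compounds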
[8] = target: Torsin-1A (Homo sapiens) (UniProt O14656); assay: torsin A binders from cell lysate, primary screen, small-molecule microarray, wild-type, 635/667 nm (AID 1149); conditions: COS7 hTOR1A-WT lysate, 635 nm fluorescence, higher = more signal
Sequence of Torsin-1A (Homo sapiens) (O14656 whole entry, looked up): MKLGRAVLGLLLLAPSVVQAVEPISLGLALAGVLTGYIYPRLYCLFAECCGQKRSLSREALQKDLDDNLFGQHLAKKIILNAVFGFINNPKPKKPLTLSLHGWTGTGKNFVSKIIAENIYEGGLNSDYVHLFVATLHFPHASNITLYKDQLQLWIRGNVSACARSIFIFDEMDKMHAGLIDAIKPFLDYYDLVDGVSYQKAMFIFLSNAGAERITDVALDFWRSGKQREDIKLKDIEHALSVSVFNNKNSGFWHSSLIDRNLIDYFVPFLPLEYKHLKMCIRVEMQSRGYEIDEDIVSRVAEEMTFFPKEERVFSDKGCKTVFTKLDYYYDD

[9] = target: Torsin-1A (Homo sapiens) (UniProt O14656); assay: small-molecule binders of mutant TOR1A in lysate, primary screen, cell lysate, small-molecule microarray, COS7 lysate, 635/667 nm fluorescence (AID 1150); conditions: COS7 hTOR1A mutant lysate, 635 nm fluorescence, higher = more signal;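 note: score pools 667 nm emission and signal to noise measuring lysate protein binding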
[10] = test system: Sonic hedgehog protein (Shh); assay: small-molecule binders of Shh protein, primary screen, biochemical, small-molecule microarray, 635/667 nm fluorescence (AID 1151); conditions: small-molecule microarray binding, 635 nm fluorescence; higher = more signal;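 note: Shh protein binding to compounds spotted on small-molecule microarray slides; score combines spot fluorescence intensity with signal-to-noise across triplicate slides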
[11] = E. coli DRC41 culture turbidity changes, primary screen, E. coli filamentation inducer project, strain DRC41, OD650, 48 h (AID 1152);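 note: E. coli MC1000 strain DRC41 lacking acrAB efflux pump and sulA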; conditions: E. coli DRC41 (acrAB sulA), higher = more signal, called active from +8 up or from −8 down
[12] = small-molecule binders of probe aLefty1, primary screen, biochemical, small-molecule microarray, 635/667 nm fluorescence (AID 1153); conditions: higher = more signal;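 note: score merges spot fluorescence with signal-to-noise ratio from the scanned slide images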
[13] = PSAC antagonists in infected red cells, primary screen, cell-based, P. falciparum Indochina, OD700, 1 h (AID 1154); conditions: P. falciparum Indochina infected RBC osmotic lysis, higher = more signal, called active from +8 up or from −8 down
[14] = PSAC antagonists in infected red cells, primary screen, cell-based, P. falciparum Indochina, OD700, 2 h (AID 1155);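 note: lysis reports solute entry through the parasite surface anion channel PSAC; channel blockers reduce lysis of infected cells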; conditions: P. falciparum Indochina infected erythrocytes, osmotic lysis OD700; higher = more signal, called active from +8 up or from −8 down
[15] = osmotic lysis modulators in infected erythrocytes, primary screen, PSAC antagonist project, cell-based, P. falciparum Indochina, OD700, 3 h (AID 1156); conditions: higher = more signal, called active from +8 up or from −8 down
[16] = PSAC antagonists in infected red cells, primary screen, cell-based, P. falciparum Indochina, OD700, 18 h (AID 1157); conditions: P. falciparum Indochina infected erythrocytes, osmotic lysis OD700, 18 h; higher = more signal, called active from +8 up or from −8 down
[17] = modulators of S6 phosphorylation in cells, primary screen, cell-based, A549, cytoblot, luminescence, serum-stimulated (AID 1158); conditions: A549 phospho-S6 cytoblot, 5 h, higher = more signal;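 note: serum-stimulated A549 lung adenocarcinoma cells; signal is phosphorylated S6 detected by cytoblot immunostaining with HRP secondary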
[18] = target: NADPH oxidase 2 (Homo sapiens) (UniProt P04839); assay: NOX2-dependent H2O2 signal modulators, primary screen, NOX inhibitor project, cell-based, HEK293-NOX2, PMA-stimulated, Amplex Red fluorescence (AID 1159); conditions: 45 min, higher = more signal, called active from +8 up or from −8 down; note: test concentration not given here
Sequence of NADPH oxidase 2 (Homo sapiens) (P04839 whole entry, looked up): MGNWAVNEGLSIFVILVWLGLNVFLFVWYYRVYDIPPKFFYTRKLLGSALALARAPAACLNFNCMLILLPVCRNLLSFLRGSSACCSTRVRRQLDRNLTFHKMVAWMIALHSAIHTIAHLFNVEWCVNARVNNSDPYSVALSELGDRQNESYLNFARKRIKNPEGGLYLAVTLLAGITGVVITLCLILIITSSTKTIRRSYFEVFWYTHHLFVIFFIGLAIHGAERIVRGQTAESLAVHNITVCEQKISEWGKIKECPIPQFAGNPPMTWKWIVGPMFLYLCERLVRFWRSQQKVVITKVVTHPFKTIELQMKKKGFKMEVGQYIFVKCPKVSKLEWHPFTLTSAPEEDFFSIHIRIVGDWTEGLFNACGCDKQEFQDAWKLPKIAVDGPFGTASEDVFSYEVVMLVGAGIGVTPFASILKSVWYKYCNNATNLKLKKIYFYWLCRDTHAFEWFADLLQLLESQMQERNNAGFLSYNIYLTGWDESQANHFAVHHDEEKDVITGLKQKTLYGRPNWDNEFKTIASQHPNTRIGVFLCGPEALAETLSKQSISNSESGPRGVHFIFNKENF

[19] = target: NADPH oxidase 4 (Homo sapiens) (UniProt Q9NPH5); assay: NOX4-dependent H2O2 signal modulators, primary screen, NOX inhibitor project, cell-based, HEK293-NOX4, tetracycline-induced, Amplex Red fluorescence (AID 1160); conditions: 45 min, higher = more signal, called active from +8 up or from −8 down
Sequence of NADPH oxidase 4 (Homo sapiens) (Q9NPH5 whole entry, looked up): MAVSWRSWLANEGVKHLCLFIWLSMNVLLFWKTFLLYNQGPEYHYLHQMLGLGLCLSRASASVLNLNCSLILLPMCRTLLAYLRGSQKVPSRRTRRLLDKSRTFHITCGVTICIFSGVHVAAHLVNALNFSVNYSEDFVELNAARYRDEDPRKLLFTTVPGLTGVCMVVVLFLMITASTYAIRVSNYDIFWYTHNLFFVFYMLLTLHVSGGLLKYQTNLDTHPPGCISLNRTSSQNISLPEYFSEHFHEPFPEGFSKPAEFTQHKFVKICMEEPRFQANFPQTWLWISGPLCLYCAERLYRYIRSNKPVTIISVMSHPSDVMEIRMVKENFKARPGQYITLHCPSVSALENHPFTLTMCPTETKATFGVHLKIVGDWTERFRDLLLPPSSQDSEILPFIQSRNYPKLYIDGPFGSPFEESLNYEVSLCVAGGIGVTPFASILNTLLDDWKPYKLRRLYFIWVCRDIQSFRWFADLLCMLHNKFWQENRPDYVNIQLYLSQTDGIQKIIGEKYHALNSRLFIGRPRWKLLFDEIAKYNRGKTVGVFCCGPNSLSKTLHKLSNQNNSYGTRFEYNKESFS

[20] = target: NADPH oxidase 5 (Homo sapiens) (UniProt Q96PH1); assay: NOX5-dependent H2O2 signal modulators, primary screen, NOX inhibitor project, cell-based, HEK293-NOX5, Amplex Red fluorescence (AID 1161); conditions: HEK293-NOX5, ionomycin, 45 min, higher = more signal
Sequence of NADPH oxidase 5 (Homo sapiens) (Q96PH1 whole entry, looked up): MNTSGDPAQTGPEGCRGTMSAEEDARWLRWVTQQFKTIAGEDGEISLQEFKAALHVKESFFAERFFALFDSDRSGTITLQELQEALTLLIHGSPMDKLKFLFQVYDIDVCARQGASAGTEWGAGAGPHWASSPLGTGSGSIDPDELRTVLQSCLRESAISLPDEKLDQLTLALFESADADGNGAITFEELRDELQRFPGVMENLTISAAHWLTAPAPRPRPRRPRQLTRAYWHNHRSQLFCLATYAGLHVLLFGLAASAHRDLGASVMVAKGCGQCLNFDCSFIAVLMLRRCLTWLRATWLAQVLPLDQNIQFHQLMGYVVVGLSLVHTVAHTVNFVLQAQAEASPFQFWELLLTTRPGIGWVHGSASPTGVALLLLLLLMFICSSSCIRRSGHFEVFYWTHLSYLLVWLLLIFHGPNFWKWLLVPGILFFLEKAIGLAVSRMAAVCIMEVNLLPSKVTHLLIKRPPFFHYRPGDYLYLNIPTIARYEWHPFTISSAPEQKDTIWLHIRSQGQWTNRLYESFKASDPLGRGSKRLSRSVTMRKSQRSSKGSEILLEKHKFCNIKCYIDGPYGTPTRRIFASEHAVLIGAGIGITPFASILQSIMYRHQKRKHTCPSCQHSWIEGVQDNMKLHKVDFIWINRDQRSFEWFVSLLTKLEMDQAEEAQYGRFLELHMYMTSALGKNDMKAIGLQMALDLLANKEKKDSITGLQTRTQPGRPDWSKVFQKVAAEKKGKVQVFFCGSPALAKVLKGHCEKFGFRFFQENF

Compound: CCOC(=O)C=Cc1cc(F)ccc1O
- composite z-score [1]: 0.139
- z-score [2]: -4.58 (inactive)
- z-score [3]: -0.557 (inactive)
- z-score [4]: 0.276 (inactive)
- z-score [5]: -0.804 (inactive)
- composite z-score [6]: 0.761
- composite z-score [7]: 0.0705
- composite z-score [8]: 0.165
- composite z-score [9]: 0.448
- composite z-score [10]: -0.587
- z-score [11]: -1.38 (inactive)
- composite z-score [12]: 0.0355
- z-score [13]: 16.6 (active)
- z-score [14]: -0.347 (inactive)
- z-score [15]: 0.782 (inactive)
- z-score [16]: -1.23 (inactive)
- z-score [17]: 0.684
- z-score [18]: -4.77 (inactive)
- z-score [19]: -3.25 (inactive)
- z-score [20]: -4.14

Compound: COc1cc2c(cc1O)C(c1cccs1)N(Cc1sc3ccccc3c1Cl)CC2 (stereo not given)
- composite z-score [1]: 0.702
- z-score [2]: -2.5 (inactive)
- z-score [3]: 0.546 (inactive)
- z-score [4]: -0.141 (inactive)
- z-score [5]: 0.93 (inactive)
- composite z-score [6]: 1.64
- composite z-score [7]: 0.122
- composite z-score [8]: 1.43
- composite z-score [9]: 1.56
- composite z-score [10]: 0.953
- z-score [11]: -1.49 (inactive)
- composite z-score [12]: 0.0479
- z-score [13]: 10.4 (active)
- z-score [14]: 3.63 (inactive)
- z-score [15]: -0.333 (inactive)
- z-score [16]: 2.24 (inactive)
- z-score [17]: -0.511
- z-score [18]: -3.92 (inactive)
- z-score [19]: -2.48 (inactive)
- z-score [20]: -3.48

Compound: Cc1ccc(S[C@]2(C(=O)NC(C)C)CC(=O)N(C(C)C)[C@@H]2c2ccc(CO)cc2I)cc1
- composite z-score [1]: -0.0983
- z-score [2]: -2.59 (inactive)
- z-score [3]: -0.468 (inactive)
- z-score [4]: 0.324 (inactive)
- z-score [5]: -0.3 (inactive)
- composite z-score [6]: -0.368
- composite z-score [7]: -0.15
- composite z-score [8]: -1.07
- composite z-score [9]: 0.885
- composite z-score [10]: -0.244
- z-score [11]: -0.745 (inactive)
- composite z-score [12]: 0.207
- z-score [13]: 4.77 (inactive)
- z-score [14]: 0.342 (inactive)
- z-score [15]: 0.59 (inactive)
- z-score [16]: 0.397 (inactive)
- z-score [17]: 0.293
- z-score [18]: 1.8 (inactive)
- z-score [19]: -1.53 (inactive)
- z-score [20]: -0.227

Compound: C=CCOC(=O)[C@H]1[C@@H]2C(=O)O[C@@H](c3ccccc3)[C@@H](c3ccccc3)N2[C@@H](c2ccc(OCCOC(=O)[C@H]3C[C@H]4C(=O)N[C@@H](CCCCNC(C)=O)C(=O)N4[C@H]3c3cccc(OCCO)c3)cc2)[C@]12C(=O)Nc1ccc(I)cc12
- composite z-score [1]: 1.28
- z-score [2]: -2.16 (inactive)
- z-score [3]: 0.437 (inactive)
- z-score [4]: 0.557 (inactive)
- z-score [5]: 0.133 (inactive)
- composite z-score [6]: 0.0123
- composite z-score [7]: -0.431
- composite z-score [8]: 0.96
- composite z-score [9]: 0.763
- composite z-score [10]: 2.46
- z-score [11]: 0.831 (inactive)
- composite z-score [12]: -0.625
- z-score [13]: 1.81 (inactive)
- z-score [14]: -0.285 (inactive)
- z-score [15]: 1.31 (inactive)
- z-score [16]: -1.61 (inactive)
- z-score [17]: 0.112
- z-score [18]: -0.224 (inactive)
- z-score [19]: 0.68 (inactive)
- z-score [20]: -0.174

Compound: C=C(CCCC)C(=O)CC[C@H](OC(=O)c1ccccc1-c1ccccc1C(=O)O)c1ccccc1OCCO
- composite z-score [1]: -0.131
- z-score [2]: -0.397 (inactive)
- z-score [3]: -0.447 (inactive)
- z-score [4]: 5.04 (inactive)
- z-score [5]: 5.73 (inactive)
- composite z-score [6]: -0.759
- composite z-score [7]: -0.179
- composite z-score [8]: 1.03
- composite z-score [9]: 0.221
- composite z-score [10]: 2.07
- z-score [11]: 0.509 (inactive)
- composite z-score [12]: -0.0984
- z-score [13]: 8.58 (active)
- z-score [14]: 1.56 (inactive)
- z-score [15]: 1.82 (inactive)
- z-score [16]: 0.944 (inactive)
- z-score [17]: -0.27
- z-score [18]: 3.25 (inactive)
- z-score [19]: 0.0107 (inactive)
- z-score [20]: -1.15

Compound: NC(=O)NCC#Cc1ccc2c(c1)[C@]1(C(=O)N2)[C@H](C(=O)N2CCN(c3ncccn3)CC2)[C@H]2C(=O)O[C@H](c3ccccc3)[C@H](c3ccccc3)N2[C@@H]1c1ccc(OCCO)cc1
- composite z-score [1]: 0.388
- z-score [2]: 0.0749 (inactive)
- z-score [3]: -0.534 (inactive)
- z-score [4]: -0.231 (inactive)
- z-score [5]: 0.156 (inactive)
- composite z-score [6]: 0.644
- composite z-score [7]: 0.0391
- composite z-score [8]: 0.237
- composite z-score [9]: 0.875
- composite z-score [10]: 0.963
- z-score [11]: 0.682 (inactive)
- composite z-score [12]: 0.309
- z-score [13]: 5.91 (inactive)
- z-score [14]: 1.66 (inactive)
- z-score [15]: -0.015 (inactive)
- z-score [16]: 0.689 (inactive)
- z-score [17]: -0.24
- z-score [18]: 1.44 (inactive)
- z-score [19]: 1.1 (inactive)
- z-score [20]: 1.12

Compound: Cc1ccc(S[C@]2(C(=O)NCC(C)C)CC(=O)N(C3Cc4ccccc4C3)[C@@H]2c2ccc(CO)cc2I)cc1
- composite z-score [1]: -0.305
- z-score [2]: -0.552 (inactive)
- z-score [3]: 0.491 (inactive)
- z-score [4]: 0.389 (inactive)
- z-score [5]: 1.42 (inactive)
- composite z-score [6]: -1.21
- composite z-score [7]: -0.182
- composite z-score [8]: -0.284
- composite z-score [9]: -0.183
- composite z-score [10]: -0.51
- z-score [11]: -0.715 (inactive)
- composite z-score [12]: -0.192
- z-score [13]: 2.92 (inactive)
- z-score [14]: 0.768 (inactive)
- z-score [15]: 0.708 (inactive)
- z-score [16]: 0.475 (inactive)
- z-score [17]: -0.447
- z-score [18]: 1.25 (inactive)
- z-score [19]: 0.0492 (inactive)
- z-score [20]: 1.47

Compound: COC(=O)[C@@]1(Cc2ccc(F)cc2)[C@H]2c3cc(C(=O)N4CCCC4)n(C)c3C[C@H]2CN1C(=O)c1ccccc1
- composite z-score [1]: 0.926
- z-score [2]: -1.4 (inactive)
- z-score [3]: -0.666 (inactive)
- z-score [4]: 0.58 (inactive)
- z-score [5]: 0.736 (inactive)
- composite z-score [6]: 1.18
- composite z-score [7]: 0.757
- composite z-score [8]: 0.492
- composite z-score [9]: 1.34
- composite z-score [10]: -0.928
- z-score [11]: -0.327 (inactive)
- composite z-score [12]: 0.603
- z-score [13]: 2.59 (inactive)
- z-score [14]: 0.107 (inactive)
- z-score [15]: -0.105 (inactive)
- z-score [16]: 0.47 (inactive)
- z-score [17]: 0.305
- z-score [18]: 0.282 (inactive)
- z-score [19]: -0.466 (inactive)
- z-score [20]: -0.565
